Laboratory results reported in the supplement of paper PMC12350171.
Where a name gives a salt, the structure may show the parent alone. Values without a mark were called inactive.

How the values were obtained:
Conditions in all cases: 20 µM
[1] = tested on: Salmonella enterica typhimurium; test: growth AUC normalised to DMSO control (fraction of control); higher = less growth inhibition, active = hit call of the paper
Procedure, shortened: (§1)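 Three biological replicates were carried out, with OD578 read hourly for 24 h. Before inoculation at a starting OD578 of 0.01, pathogens were passaged anaerobically twice; plates were pre-reduced mGAM containing 20 μM compound and 1% DMSO, sealed with breathable membranes, and the Haemophilus parainfluenzae medium carried added hemin and NAD. Area under each growth curve was calculated by the trapezoidal rule up to the exponential-to-stationary transition and normalised to DMSO controls on the same plate.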

Shigella flexneri = test: as above
Procedure, shortened: as §1

Vibrio cholerae = test: as above
Procedure, shortened: as §1

[2] = tested on: Yersinia pseudotuberculosis; test: as above
Procedure, shortened: as §1

P. vulgatus RND KO = test: growth AUC normalised to DMSO control (median) (fraction of control); higher = less growth inhibition, active = hit call of the paper
Procedure, shortened: (§2)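 Anaerobic growth was tracked hourly at OD578 for 24 h in 96-well plates of mGAM seeded at OD578 0.01 with each approved-drug library compound at 20 μM and 1% DMSO. Strains had first been passaged twice overnight without oxygen. Three biological replicates were run. The reported median is the area under the curve, calculated by the trapezoidal rule on curves truncated at entry into stationary phase and normalised to vehicle wells on the same plate.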

P. vulgatus WT = test: as above
Procedure, shortened: as §2

[3] = tested on: S. enterica typhimurium WT; test: as above
Procedure, shortened: as §2

[4] = tested on: S. enterica typhimurium tolC KO; test: as above
Procedure, shortened: as §2
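Wherever growth AUC normalised to DMSO control (median) is given: active when median AUC fell below 0.1.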

Row | Compound | growth AUC normalised to DMSO control [1] | growth AUC normalised to DMSO control (Shigella flexneri) | growth AUC normalised to DMSO control (Vibrio cholerae) | growth AUC normalised to DMSO control [2] | growth AUC normalised to DMSO control (P. vulgatus RND KO) | growth AUC normalised to DMSO control (P. vulgatus WT) | growth AUC normalised to DMSO control [3] | growth AUC normalised to DMSO control [4]
1 | CC(=O)O[C@H]1C[C@@]2(C)[C@@H](C[C@@H](O)[C@H]3[C@@]4(C)CC[C@@H](O)[C@@H](C)[C@@H]4CC[C@@]32C)/C1=C(\CCC=C(C)C)C(=O)O [Fusidic acid sodium salt] | 0.997 | 0.974 | 0.927 | 0.824 (active) | 0.0166 (active) | 0.0143 (active) | 0.989 | 0.0407 (active)
2 | Cc1cc2cc3c(C)cc(=O)oc3c(C)c2o1 [Trioxsalen] | 0.994 | 1.03 | 0.996 | 0.995 | 1.03 | 1.02 | 0.996 | 0.955
3 | C=CC1=C(C(=O)O)N2C(=O)[C@@H](NC(=O)/C(=N\O)c3csc(N)n3)[C@H]2SC1 [Cefdinir] | 0.00595 (active) | 0.00663 (active) | 0.0728 (active) | 0.023 (active) | 0.0139 (active) | 0.0141 (active) | 0.0086 (active) | 0.00501 (active)
4 | CN(C)CCC=C1c2ccccc2COc2ccccc21 [Doxepin hydrochloride] | 1 | 0.977 | 0.899 | 0.994 | 0.976 | 0.962 | 0.997 | 0.977
5 | CN1CCN2c3ncccc3Cc3ccccc3C2C1 (stereo not drawn) [Mirtazapine] | 0.995 | 1.01 | 1.01 | 1 | 1.03 | 1.02 | 1 | 0.997
6 | Nc1ccc(C(=O)O)c(O)c1 [Aminosalicylic acid] | 1.03 | 1.01 | 0.988 | 0.962 | 1.02 | 1 | 1.01 | 1.01
7 | CC(=O)O[C@]1(C(C)=O)CC[C@H]2[C@@H]3C=C(C)C4=CC(=O)CC[C@]4(C)[C@H]3CC[C@@]21C [Megestrol acetate] | 1.02 | 1.12 | 1.1 | 1.05 | 0.992 | 0.999 | 1.01 | 0.931
8 | COc1ccc2[nH]c([S+]([O-])Cc3ncc(C)c(OC)c3C)nc2c1 (stereo not drawn) [Omeprazole] | 0.958 | 0.998 | 1.05 | 1 | 1.02 | 1.03 | 1 | 0.952
9 | CC(C)Cc1ccc([C@H](C)C(=O)O)cc1 [(S,+) Ibuprofen] | 1.01 | 0.968 | 0.95 | 0.983 | 0.989 | 0.982 | 0.994 | 1
10 | COc1cc(NC(C)CCCN)c2ncccc2c1 (stereo not drawn) [Primaquine diphosphate] | 0.998 | 1.01 | 1.01 | 1.02 | 1.01 | 1.02 | 1.01 | 0.998
11 | OCCN1CCN(CC/C=C2/c3ccccc3Sc3ccc(Cl)cc32)CC1 [Zuclopenthixol dihydrochloride] | 0.996 | 0.972 | 0.946 | 0.998 | 0.928 | 0.962 | 0.992 | 0.887
12 | CC(=O)Oc1cccc2c1C(=O)c1c(OC(C)=O)cc(C(=O)O)cc1C2=O [Diacerein] | 1 | 0.997 | 0.784 (active) | 1.01 | 0.0327 (active) | 0.324 | 0.995 | 0.38
13 | CC[N+](CC)(CC)CCOc1cccc(OCC[N+](CC)(CC)CC)c1OCC[N+](CC)(CC)CC [Gallamine triethiodide] | 1 | 1.02 | 1.01 | 1.02 | 1.02 | 1.02 | 1.01 | 1.01
14 | CN1Cc2c(N)cccc2C(c2ccccc2)C1 (stereo not drawn) [Nomifensine maleate] | 0.977 | 1.01 | 0.961 | 0.94 | 1 | 0.987 | 0.997 | 1
15 | CC(C)(S)C(N)C(=O)O (racemic) [D,L-Penicillamine] | 0.993 | 0.991 | 0.996 | 0.992 | 1.01 | 1.01 | 1.01 | 1
16 | C[C@]12CCC(=O)C=C1CC[C@@H]1[C@@H]2[C@@H](O)C[C@@]2(C)[C@H]1CC[C@]2(O)C(=O)CO [Hydrocortisone] | 0.983 | 0.969 | 0.97 | 1.01 | 0.98 | 0.994 | 0.999 | 0.996

Row | Compound | growth AUC normalised to DMSO control [1] | growth AUC normalised to DMSO control (Shigella flexneri) | growth AUC normalised to DMSO control (Vibrio cholerae) | growth AUC normalised to DMSO control [2] | growth AUC normalised to DMSO control (P. vulgatus RND KO) | growth AUC normalised to DMSO control (P. vulgatus WT) | growth AUC normalised to DMSO control [3] | growth AUC normalised to DMSO control [4]
17 | C[n+]1ccccc1/C=N/O [Pralidoxime chloride] | 0.998 | 1.01 | 0.971 | 1.01 | 1.01 | 1 | 1.01 | 1
18 | CN1C2CCCC1CC(NC(=O)c1nn(C)c3ccccc13)C2 (stereo not drawn) [Granisetron] | 1 | 1.02 | 1.01 | 1 | 1 | 0.987 | 0.982 | 1
19 | Nc1nc(=O)[nH]cc1F [Flucytosine] | 0.983 | 0.968 | 0.961 | 1.01 | 0.996 | 0.991 | 1 | 0.965
20 | NC1CCN(c2nc3c(cc2F)c(=O)c(C(=O)O)cn3-c2ccc(F)cc2F)C1 (stereo not drawn) [Tosufloxacin hydrochloride] | 0.00626 (active) | 0.0173 (active) | 0.0443 (active) | 0.0355 (active) | 0.0157 (active) | 0.012 (active) | 0.00524 (active) | 0.00501 (active)
21 | COc1ccc2[nH]cc(CCNC(C)=O)c2c1 [Melatonin] | 0.987 | 0.972 | 0.997 | 0.992 | 0.988 | 1 | 0.996 | 0.996
22 | N=C(N)NC(=O)Cc1c(Cl)cccc1Cl [Guanfacine hydrochloride] | 0.983 | 0.971 | 1.02 | 0.988 | 1.02 | 1.04 | 0.989 | 0.966
23 | CCn1cc(C(=O)O)c(=O)c2cc(F)c(N3CCNCC3)cc21 [Norfloxacin] | 0.00731 (active) | 0.0176 (active) | 0.0427 (active) | 0.0323 (active) | 0.922 | 0.865 | 0.00734 (active) | 0.0069 (active)
24 | Cc1cc(NS(=O)(=O)c2ccc(N)cc2)no1 [Sulfamethoxazole] | 0.983 | 0.984 | 0.993 | 0.991 | 0.951 | 0.979 | 0.967 | 0.959
25 | CC(=O)Nc1nnc(S(N)(=O)=O)s1 [Acetazolamide] | 0.969 | 0.962 | 1.03 | 0.984 | 0.995 | 0.974 | 0.994 | 0.998
26 | COCCc1ccc(OCC(O)CNC(C)C)cc1 (stereo not drawn) [Metoprolol-(+)-tartrate salt] | 0.996 | 0.977 | 0.998 | 0.996 | 1.01 | 1.03 | 1 | 1.01
27 | NC(=O)N/N=C/c1ccc([N+](=O)[O-])o1 [Nitrofural] | 0.713 (active) | 0.154 (active) | 0.01 (active) | 0.875 (active) | 0.0943 (active) | 0.254 | 0.902 | 0.818
28 | COCCOC(=O)C1=C(C)NC(C)=C(C(=O)OC(C)C)C1c1cccc([N+](=O)[O-])c1 (stereo not drawn) [Nimodipine] | 0.984 | 0.939 | 0.956 | 0.957 | 1.02 | 1 | 0.991 | 0.967
29 | CN1CCN(CC(=O)N2c3ccccc3C(=O)Nc3cccnc32)CC1 [Pirenzepine dihydrochloride] | 0.993 | 1 | 0.988 | 1.01 | 1 | 0.98 | 0.999 | 1
30 | C=CCN1CCCC1CNC(=O)c1cc2nn[nH]c2cc1OC (stereo not drawn) [Alizapride hydrochloride] | 1 | 1 | 1.01 | 0.996 | 0.998 | 1 | 1.02 | 1
31 | Cn1c(=O)c2c(ncn2CC2OCCO2)n(C)c1=O [Doxofylline] | 1 | 1.07 | 1.01 | 0.99 | 1.02 | 1.06 | 0.999 | 1
